# Screens as filed in PubChem BioAssay.
# The full list was thinned out, with hits kept by preference.
# RE007 growth inh: qHTS Assay for Inhibitors of the HIV-1 protein Vpr. S. pombe RE007 Vpr strain, BacTiter-Glo ATP luminescence, 24 h. Potency, µM (doses to about 92.2 µM), for inactives: at the top dose activity change, negative = less growth, usual class: inhibitors. actives 0.21% (n = 360,000). AID 651644, 2012; active = well fitted falling curve with a large enough effect; inconclusive = small, poorly fitted or top-dose-only effect; inactive = no such curve, though single readings can be large or run the other way; note: potency is the fitted concentration of half-maximal effect; % is set by controls: 0 for no effect and ±100 for the full control effect; nearly all actives have a fitted effect of over 50% in size
#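 Fission yeast RE007 carrying one integrated HIV-1 vpr copy, seeded at OD 0.01 in PMG+AL medium with 23 nL pinned compound. Grown 24 h at 30 degrees; viability read by BacTiter-Glo luminescence after 5 min.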
# TbPYK inhibitor: qHTS of Trypanosoma Brucei Inhibitors. pyruvate kinase (Trypanosoma brucei), Q57TT1. TbPYK enzyme, Kinase-Glo Plus ATP luminescence, 45 min. Potency, µM (titrated, usually from 76.8 µM), for inactives: at the highest dose activity, negative = inhibition, usual class: inhibitors. actives 0.12% (n = 410,000); note: potency is the fitted concentration of half-maximal effect; % is set by controls: 0 for no effect and ±100 for the full control effect; nearly all actives have a fitted effect of over 50% in size
#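 Luminescent Kinase-Glo Plus end-point after 45 min room-temperature reaction of T. brucei pyruvate kinase started with 130 uM ADP (final). Buffer TEA 50 mM pH 7.2 with KCl, MgCl2, BSA, Tween-20; titration-based qHTS with fitted concentration-effect curves.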
# Giardia FBPA inh: qHTS Assay for Inhibitors of Fructose-1,6-bisphosphate Aldolase from Giardia Lamblia. A8B2U2. purified Giardia FBPA. Potency, µM (titrated, usually from 59.6 µM), for the others: at the highest dose activity, negative = inhibition, hits mostly inhibitors. actives 0.71% (n = 290,000). AID 2451, 2010; note: potency is the fitted concentration of half-maximal effect; % is set by controls: 0 for no effect and ±100 for the full control effect; nearly all actives have a fitted effect of over 55% in size
#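 Giardia FBPA (40 nM reagent) was preincubated 10 min at RT with compound (up to 57.5 uM final), then substrate plus GAPDH/TPI/NAD/arsenate coupling system with diaphorase/resazurin was added; resorufin fluorescence (525/598 nm) was read after 20 min.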
# CHX counter: Cycloheximide Counterscreen for Small Molecule Inhibitors of Shiga Toxin | cell reporter, cycloheximide protein synthesis inhibition counterscreen | AID 2314, 2010 | actives 12% (n = 300,000) | max response, %; in the data active = max response mostly above about 13%, no sharp cut-off; inactive = mostly below about 14%; note: read at 38.3 µM for the half of the compounds with a filed dose; 0% is about no effect
# Shiga inhibitor: A qHTS for Small Molecule Inhibitors of Shiga Toxin. actives 9.2% (n = 290,000). AID 2315, 2010. Vero cells, Shiga toxin protein synthesis inhibition reporter. inhibition, % at 38.7 µM; in the data active = inhibition mostly above about 28%, no sharp cut-off; inactive = mostly below about 43%; note: 0% is about no effect
# LmPK inhibitor: qHTS Assay for Inhibitors of Leishmania Mexicana Pyruvate Kinase (LmPK); Potency, µM (series often up to 57.5 µM), for inactives: at the top dose activity change, negative = inhibition, actives largely listed as inhibitors; actives 0.37% (n = 290,000); purified LmPK, Kinase-Glo ATP luminescence, 1 h; AID 1721, 2009; note: potency is the fitted concentration of half-maximal effect; % is set by controls: 0 for no effect and ±100 for the full control effect
# Target sequence (Q27686 whole entry, looked up): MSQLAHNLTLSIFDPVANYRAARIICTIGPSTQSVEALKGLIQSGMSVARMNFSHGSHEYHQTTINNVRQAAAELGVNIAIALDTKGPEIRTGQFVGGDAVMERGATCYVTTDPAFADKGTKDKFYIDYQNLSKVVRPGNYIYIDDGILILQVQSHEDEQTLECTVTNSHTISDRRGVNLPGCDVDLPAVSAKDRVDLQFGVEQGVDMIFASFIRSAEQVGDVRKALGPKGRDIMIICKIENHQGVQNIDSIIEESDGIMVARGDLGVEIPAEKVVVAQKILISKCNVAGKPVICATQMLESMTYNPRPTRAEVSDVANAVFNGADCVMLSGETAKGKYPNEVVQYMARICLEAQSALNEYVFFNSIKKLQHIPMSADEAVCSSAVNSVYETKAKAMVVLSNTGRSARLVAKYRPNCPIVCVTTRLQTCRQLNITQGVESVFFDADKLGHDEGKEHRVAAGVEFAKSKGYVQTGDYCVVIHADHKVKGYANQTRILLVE
#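 Screened at intermediate enzyme activity to detect both inhibitors and activators: LmPK at 0.1 nM, with a 0.5 nM enzyme column as activation reference. PEP 0.5 mM, ADP 0.1 mM; ATP detected by luminescence after 1 h.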
# Starred values were filed as active, the others as inactive; ? = inconclusive; . = no result given; [ ] = dose if it differs, or a comment. Unless noted, calls come from the whole dose curve; as a rule, active = well fitted curve in the direction sought with a large enough effect; inconclusive = small, poorly fitted or top-dose-only effect, or another doubt; inactive = no such curve, though single readings can be large; an effect the other way counts as inactive or inconclusive.
SMILES,RE007 growth inh,TbPYK inhibitor,Giardia FBPA inh,CHX counter,Shiga inhibitor,LmPK inhibitor
O=C(/C=C\Nc1cccc(F)c1)c1ccc2c(c1)OCO2,?,-3.7%,1.1%,28.0*,25.5,12.6µM*
COc1ccc(/C=N/NC(=O)c2ccn[nH]2)cc1COc1ccc(Cl)cc1,-10.5%,0.1%,-0.6%,30.8*,114.9,0.3%
COc1ccc(CNC(=O)c2sc3nc4n(c(=O)c3c2C)CCCCC4)cc1,.,-27.4%,.,.,.,.
O=C(N/N=C/c1cccc(Br)c1)c1ccc(Cn2cc(Br)cn2)o1,-19.0%,-1.2%,-13.6%,17.1,55.8*,4.1%
Cc1cccc(N(C)C(=O)C2CCC(CNS(=O)(=O)c3cccc4nsnc34)CC2)c1 (centres undefined),.,-2.8%,.,.,.,.
O=C(CSc1cccc[n+]1[O-])Nc1ccc2c(c1)OCCO2,1.3%,-3.3%,1.0%,15.8*,25.1,12.1%
C/C(=N/NC(=O)c1cccs1)c1ccc(NC(=O)COc2ccc(Cl)cc2Cl)cc1,-8.7%,2.3%,2.6%,32.9*,94.4*,0.9%
COc1ccc2cc(C#N)c(SCC(=O)Nc3nonc3C)nc2c1,-4.8%,-7.7%,-3.7%,13.5,30.3,-0.9%
O=C(NC1CC1)c1cc2c(s1)-c1ccccc1OC2,-10.7%,-1.4%,-18.9%,77.3*,104.4*,7.5%
Cc1ccccc1C(=O)Oc1cccc2c(O)cccc12,?,-10.7%,-4.1%,9.0,12.5,6.0%
COc1ccc(CCC(=O)NCC23CC4CC(CC(C4)C2)C3)cc1,18.2%,2.6%,-1.0%,14.8*,-19.2,-2.0%
O=C(Nc1ccccc1)N1CCCc2ccccc21,-17.2%,6.4%,-3.6%,12.8,26.5*,3.1%
Brc1ccc(-c2cnc(-c3cccs3)o2)cc1,?,8.6%,-4.1%,36.5*,91.7*,-4.9%
CCCCOc1ccc(-c2nnn(CC(=O)NCCc3c[nH]c4ccccc34)n2)cc1,-4.2%,-8.3%,-1.6%,14.6*,25.1,5.3%
CCN1CCN(c2cc3c(cc2F)c(=O)c(S(=O)(=O)c2ccc(OC)cc2)cn3CC)CC1,.,2.9%,.,.,.,.
COc1cc(OC)cc(C2=Cc3ccc(OC)cc3C(CC(C)=O)N2c2ccc(C#CCCO)cc2)c1 (centres undefined),-3.2%,0.1%,.,.,.,.
CCOC(=O)c1ccc(NC(=S)Nc2ccccc2)cc1,1.7%,-1.6%,-7.8%,8.5,18.5,-0.8%
CSc1ccccc1NC(=O)c1cccc(S(=O)(=O)N2CCN(C)CC2)c1,0.6%,-7.0%,.,37.0*,32.5*,-8.3%
O=C(O)CSc1ccc(NC(=O)Nc2ccccc2F)cc1,?,?,9.0%,5.2,23.6,15.8µM*
CCOc1cc(C(=O)Nc2ccc3oc(-c4ccc(F)cc4Cl)nc3c2)cc(OCC)c1OCC,.,-3.1%,.,.,.,.
COc1ccc(-c2cc(C(=O)O)[nH]n2)cc1OC,13.6%,9.4%,3.0%,-1.1,-3.6,-0.3%
Cc1cc(C)cc(-n2cnc3cc(C(=O)NC4CCCCCC4)ccc32)c1,.,4.9%,.,.,.,.
CC1CCc2c(sc(NC(=O)c3cccs3)c2C(=O)O)C1 (centres undefined),?,-4.5%,5.6%,47.3*,80.9*,2.9%
CSc1ccc(-c2nnn(CC(=O)NCc3ccccc3)n2)cc1,8.1%,-3.4%,0.4%,11.0*,10.6,2.7%
CCOC(=O)CC(=O)CSc1nc2ccc(OC)cc2cc1C,-0.3%,-0.7%,-6.1%,20.6*,50.6*,4.6%
SMILES,RE007 growth inh,TbPYK inhibitor,Giardia FBPA inh,CHX counter,Shiga inhibitor,LmPK inhibitor
CC1(C)CC(=O)c2cc(OCC(=O)O)ccc2O1,12.5%,-0.7%,9.0%,0.6,1.0,-3.2%
CCOC(=O)C1(Cc2ccc(OC)cc2)CCN(C(=O)c2cc(C)on2)CC1,2.7%,0.0%,8.1%,17.5*,17.9,-0.1%
COCCCn1c(=S)[nH]c2sc3c(c2c1=O)CCCS3,6.5%,-20.7%,-5.6%,39.9*,90.8*,?
O=C(NCc1nc2ccccc2[nH]1)C1=C[C@H](C2CCCCC2)C[C@H](OCc2ccc(CO)cc2)O1,8.8%,1.2%,0.0%,4.6,-5.8,3.3%
C[N+]1(C)CCC(OC(=O)CC(O)(c2ccccc2)C2CCCC2)C1 (centres undefined),.,-9.5%,.,.,.,.
CCCCN=C1NN=C(c2ccc3c(c2)OCCO3)CS1,-13.4%,?,-10.5%,19.4,34.9,-2.7%[11.5 µM]
COc1ccccc1N1CCN(/N=C/c2c(C)nn(-c3ccccc3)c2C)CC1,-5.5%,1.5%,-4.1%,3.0,7.9,1.8%
N/C(=N\OC(=O)Cc1ccccc1[N+](=O)[O-])c1cccnc1,21.2%,-10.0%,2.2%,11.5,42.9,-0.4%
Cc1ccc(S(=O)(=O)N2CCN(C(=O)CNC(=O)c3ccc(Br)o3)CC2)cc1,1.3%,-1.2%,.,.,.,.
O=C(COc1ccc(CO)cc1)Nc1ccc(F)cc1,5.4%,-7.1%,7.5%,15.9*,26.0,0.3%
CCc1ccc(NC(=O)C2CCCN(S(=O)(=O)c3cccc4cccnc34)C2)cc1 (centres undefined),.,1.1%,.,.,.,.
O=C(Nc1cccc(F)c1)N1CCCC2(CCN(C(=O)c3ccco3)CC2)C1,.,3.8%,0.0%,.,.,.
COc1ccc2oc(=O)c(C(=O)N3CCN(c4ccccc4C)CC3)cc2c1,9.3%,-8.3%,-8.0%,65.6*,131.6*,4.2%
COc1cc(/C=N/NC(=O)c2cccnc2)ccc1OC(=O)c1ccc([N+](=O)[O-])cc1,6.0%,0.3%,-0.9%,-2.9,-5.1,-0.4%
Cc1nc(NC(=O)c2ccccc2)sc1C,-12.1%,-3.7%,-10.9%,26.6*,.,-19.3%
O=C(COc1ccc2ccccc2c1Br)N1CCCC1,-23.8%,1.0%,.,41.9*,34.6,-7.6%
Clc1ccc2nc(-c3ccccc3)cn2c1,-28.5%,?,-18.7%,34.5*,44.4*,?
O=S(=O)(c1ccc2c(c1)OCCO2)N1CCN(S(=O)(=O)c2ccc(F)cc2F)CC1,.,.,.,-1.9,1.0,.
